{
  "source": "PubChem BioAssay AID1851",
  "about": "(National Center for Advancing Translational Sciences (NCATS), 2009)",
  "note": "The whole screen tested about 16,000 compounds, of which about 5,100 (32%) were called active. Another 25% or so got no clear call; they are omitted. Calls come from the whole dose curve; as a rule, active = well fitted curve in the direction sought with a large enough effect; inconclusive = small, poorly fitted or top-dose-only effect, or effect the other way; inactive = no such curve, though single readings can be large or run the other way. The list shows a part of the results. % is set by controls: 0 for no effect and ±100 for the full control effect.",
  "data": [
    {"target": "Cytochrome P450 3A4 (Homo sapiens) (UniProt P08684)", "sequence (P08684 whole entry, looked up)": "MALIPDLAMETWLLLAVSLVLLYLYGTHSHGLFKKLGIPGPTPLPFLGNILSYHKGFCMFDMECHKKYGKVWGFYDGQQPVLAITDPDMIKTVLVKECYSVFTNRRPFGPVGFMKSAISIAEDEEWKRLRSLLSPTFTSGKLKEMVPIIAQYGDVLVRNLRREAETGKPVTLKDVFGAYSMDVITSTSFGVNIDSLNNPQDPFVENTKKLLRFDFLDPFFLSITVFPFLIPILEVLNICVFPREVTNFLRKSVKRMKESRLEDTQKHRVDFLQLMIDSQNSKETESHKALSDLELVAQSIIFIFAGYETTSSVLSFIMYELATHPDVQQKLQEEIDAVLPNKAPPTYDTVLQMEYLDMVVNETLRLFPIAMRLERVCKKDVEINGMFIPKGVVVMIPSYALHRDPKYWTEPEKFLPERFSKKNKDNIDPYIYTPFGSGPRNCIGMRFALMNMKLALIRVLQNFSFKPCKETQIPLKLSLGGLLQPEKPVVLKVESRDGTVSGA", "assay": "Cytochrome panel assay with activity outcomes", "conditions": "recombinant CYP, pro-luciferin dealkylation, luminescence, p450-cyp3a4; series mostly up to 57.1 µM; activity, negative = inhibition: at the top concentration", "values": [
      {"molecule": "c1ccc2c(c1)-c1ccccc1C2N1CC2CCC(CC2)C1", "activity, negative = inhibition": "-5.36% [at 11.4 µM] (inactive)"},
      {"molecule": "C[N+]1(C)[C@@H]2CC[C@H]1CC(OC(=O)c1c[nH]c3ccccc13)C2", "note": "(some centres undefined)", "AC50": "7.94 µM (active)"},
      {"molecule": "Oc1ccc([C@H](O)[C@@H]2CCCCN2)cc1O", "activity, negative = inhibition": "-7.28% [at 11.4 µM] (inactive)"},
      {"molecule": "C=C(CC1(CNP(=O)(c2ccccc2)c2ccccc2)CC1)c1ccccc1", "AC50": "3.98 µM (active)"},
      {"molecule": "Cc1cc(Cc2cc(C)c(N)cc2N)c(N)cc1N", "activity, negative = inhibition": "-12.7% [at 11.4 µM] (inactive)"},
      {"molecule": "c1cc(CN2CCCC3(CCNCC3)C2)ccn1", "AC50": "15.8 µM (active)"},
      {"molecule": "O=c1ccc2[nH]cc(C3=CCNCC3)c2[nH]1", "activity, negative = inhibition": "-11.9% (inactive)"},
      {"molecule": "CCCCCCN=Cc1c(O)n(C)c(=O)n(C)c1=O", "activity, negative = inhibition": "16.4% [at 2.29 µM] (inactive)"},
      {"molecule": "COC(=O)Nc1nc2ccc(C(=O)c3cccs3)cc2[nH]1", "activity, negative = inhibition": "-9.88% [at 25.6 µM] (inactive)"},
      {"molecule": "Clc1ccc(C(c2ccc(Cl)cc2)n2cc[n+](C[C@@H](OCc3ccc(Cl)cc3Cl)c3ccc(Cl)cc3Cl)c2)cc1", "AC50": "15.8 µM (active)"},
      {"molecule": "Cc1ccc(C(=O)C2C(=O)c3ccccc3C2=O)cc1", "activity, negative = inhibition": "-18.3% [at 11.4 µM] (inactive)"},
      {"molecule": "Cc1[nH]c2ccc(O)cc2c1CCN", "activity, negative = inhibition": "-14.9% (inactive)"},
      {"molecule": "CN(C)C(=O)Oc1cc(OC(=O)N(C)C)cc([C@@H](O)CNC(C)(C)C)c1", "activity, negative = inhibition": "0.065% [at 25.6 µM] (inactive)"},
      {"molecule": "CC(=O)OC1=CC2=CC[C@H]3[C@H]4CCC(=O)[C@@]4(C)CC(=O)[C@]3(S)[C@]2(C)CC1", "activity, negative = inhibition": "-29.7% [at 11.4 µM] (inactive)"},
      {"molecule": "CN1[C@@H]2CC[C@H]1CC(O)C2", "note": "(some centres undefined)", "activity, negative = inhibition": "0.0981% [at 25.6 µM] (inactive)"},
      {"molecule": "O=P(c1ccccc1)(c1ccccc1)N1CC2(CC2)CC(O)(c2ccccc2)C1", "note": "(centres undefined)", "activity, negative = inhibition": "1.88% (inactive)"},
      {"molecule": "COc1cc(-c2ccc(=O)[nH]n2)ccc1OC(F)F", "activity, negative = inhibition": "-23.6% (inactive)"},
      {"molecule": "NCCc1c[nH]c2ccc(O)cc12", "activity, negative = inhibition": "-20.5% [at 25.6 µM] (inactive)"},
      {"molecule": "C[C@@]12CC[C@H](O[C@@H]3O[C@H](CO)[C@@H](O)[C@H](O)[C@@H]3O)C[C@@H]1CC[C@H]1[C@H]2CC[C@@]2(C)[C@@H](C3=CCOC3=O)CC[C@]12O", "activity, negative = inhibition": "0.209% [at 11.4 µM] (inactive)"},
      {"molecule": "N[C@H](C(=O)O)c1cc(=O)[nH]o1", "activity, negative = inhibition": "-5.66% (inactive)"},
      {"molecule": "O=C(O)c1cc[c]([Hg][S]c2ncnc3nc[nH]c23)cc1", "activity, negative = inhibition": "-15.7% [at 11.4 µM] (inactive)"},
      {"molecule": "C(#CCN1CCCC1)CN1CCCC1", "activity, negative = inhibition": "-0.507% [at 25.6 µM] (inactive)"},
      {"molecule": "NC(=O)CI", "AC50": "0.0631 µM (active)"},
      {"molecule": "O=P(O)(O)C(Cl)(Cl)P(=O)(O)O", "activity, negative = inhibition": "7.29% (inactive)"},
      {"molecule": "Cc1nc(-c2ccc(-c3ccc(C(=O)N4CCc5cc6c(cc54)C4(CCN(C)CC4)CO6)cc3)c(C)c2)no1", "activity, negative = inhibition": "-15.2% (inactive)"},
      {"molecule": "O=C(CNS(=O)(=O)c1cccs1)N1CCC2(CC1)OCCO2", "activity, negative = inhibition": "-9.14% (inactive)"},
      {"molecule": "Cc1cc(C)nc(NC2=NCCS2)n1", "activity, negative = inhibition": "-3.88% (inactive)"},
      {"molecule": "C[C@]12CC[C@@H]3C(=CCc4cc(O)ccc43)[C@@H]1CCC2=O", "AC50": "10 µM (active)"},
      {"molecule": "O=c1[nH]c(=O)n(CCc2ccc(F)cc2)c(O)c1C=NCCCN1CCOCC1", "AC50": "11.2 µM (active)"},
      {"molecule": "Clc1ccccc1-c1cncnc1NCCc1cnc[nH]1", "AC50": "0.501 µM (active)"},
      {"molecule": "Cc1c2cc[n+](CCN3CCCCC3)cc2c(C)c2c1[nH]c1ccc(O)cc12", "activity, negative = inhibition": "-14.8% [at 11.4 µM] (inactive)"},
      {"molecule": "COC1=CC(=O)O[C@@H](/C=C\\c2ccccc2)C1", "activity, negative = inhibition": "4.42% [at 25.6 µM] (inactive)"},
      {"molecule": "CC(Oc1ccc(-c2ccccc2)cc1)C(=O)O", "note": "(centres undefined)", "activity, negative = inhibition": "4.5% [at 11.4 µM] (inactive)"},
      {"molecule": "CC(NCc1ccc(Cl)cc1)C(O)c1ccccc1", "note": "(centres undefined)", "activity, negative = inhibition": "-27% (inactive)"},
      {"molecule": "COCOc1ccc(Br)cc1C(=O)/C=C\\c1ccc2c(c1)OCO2", "AC50": "3.16 µM (active)"},
      {"molecule": "CN1CCN(c2cc(N3CCCC3)c([N+](=O)[O-])cc2F)CC1", "activity, negative = inhibition": "-9.54% (inactive)"},
      {"molecule": "CN(C)C=C1C(=O)N(C2CCCCC2)C(=O)N(C2CCCCC2)C1=O", "activity, negative = inhibition": "-29.6% (inactive)"},
      {"molecule": "O=S(=O)(O)/C(=C\\c1ccccc1)c1ccccc1", "note": "(tested in a mixture with another compound)", "activity, negative = inhibition": "-11.7% [at 11.4 µM] (inactive)"},
      {"molecule": "N=C(N)c1ccc(-c2ccc(-c3ccc(C(=N)N)cc3)o2)cc1", "activity, negative = inhibition": "3.4% [at 11.4 µM] (inactive)"},
      {"molecule": "C[N+]1(C)CCc2cc3c(cc2[C@@H]1[C@@H]1OC(=O)c2c1ccc1c2OCO1)OCO3", "AC50": "15.8 µM (active)"},
      {"molecule": "COC(=O)[C@@H](N)CCCN=C(N)N[N+](=O)[O-]", "activity, negative = inhibition": "-12.7% (inactive)"},
      {"molecule": "CCCOc1ccc2[nH]cc(C3=CCNCC3)c2n1", "AC50": "2.51 µM (active)"},
      {"molecule": "O=C(O)/C=C\\c1ccc[c]([Sb](=[O])([OH])[OH])c1", "activity, negative = inhibition": "-2.48% [at 11.4 µM] (inactive)"},
      {"molecule": "N#CC(C#N)=Cc1cc(O)c(O)c(O)c1", "AC50": "10 µM (active)"},
      {"molecule": "CC(=O)Nc1ccccc1C(=O)OCC(=O)c1ccc2ccccc2c1", "activity, negative = inhibition": "7.07% (inactive)"},
      {"molecule": "NCCc1ccc(O)cc1", "activity, negative = inhibition": "-2.1% (inactive)"},
      {"molecule": "O=[N+]([O-])O[C@H]1CO[C@H]2[C@H]1OC[C@@H]2O[N+](=O)[O-]", "activity, negative = inhibition": "-2.14% [at 25.6 µM] (inactive)"},
      {"molecule": "CNC(=O)OCC[N+](C)(C)C", "activity, negative = inhibition": "-8.08% (inactive)"},
      {"molecule": "CN1CCN(c2ncc3ncc(=O)n(C)c3n2)CC1", "activity, negative = inhibition": "0.0574% (inactive)"},
      {"molecule": "CC(C)CC(=O)C[C@H](O)C(Cl)(Cl)Cl", "activity, negative = inhibition": "1.61% [at 11.4 µM] (inactive)"},
      {"molecule": "O=S(=O)(NCCO)c1cc[c]([Sb](=[O])([OH])[OH])cc1", "activity, negative = inhibition": "9.57% [at 11.4 µM] (inactive)"},
      {"molecule": "O=C(CN1CCCCC1)Nc1ccc(Br)cc1C(=O)c1ccccc1Cl", "activity, negative = inhibition": "-0.765% [at 2.29 µM] (inactive)"},
      {"molecule": "Nc1nc(N)c2nc(CNc3ccc(C(=O)N[C@H](CCC(=O)O)C(=O)O)cc3)cnc2n1", "activity, negative = inhibition": "4.59% (inactive)"},
      {"molecule": "O=NN(Cc1ccc(Cl)cc1)[C@@H](C(=O)O)c1ccccc1", "activity, negative = inhibition": "-7.56% [at 11.4 µM] (inactive)"},
      {"molecule": "C[C@@H]1O[C@H](OC2[C@@H](O)[C@H](O)C(O)[C@H](O)[C@H]2O)[C@@H](N)C[C@@H]1N=C(N)C(=O)O", "note": "(some centres undefined)", "activity, negative = inhibition": "2.45% [at 11.4 µM] (inactive)"},
      {"molecule": "CNCCc1ccc(O)c(O)c1", "activity, negative = inhibition": "-18.3% (inactive)"},
      {"molecule": "O=C(C1CC(=O)N(C2CCCC2)C1)N1CCC2(CC1)OCCO2", "note": "(centres undefined)", "activity, negative = inhibition": "-7.38% (inactive)"},
      {"molecule": "COC(=O)NC/C=C\\c1nc(CC/C=C\\C(=O)O[C@H]2C[C@H]3CC(=O)O[C@@H](/C=C\\CC(C)C)C[C@@H]4CC[C@H](C)[C@H](C[C@@H](OC)C[C@H](C2)O3)O4)co1", "AC50": "5.01 µM (active)"},
      {"molecule": "C=C1CC[C@H](O)C/C1=C/C=C1\\CCC[C@]2(C)[C@H]1CC[C@H]2[C@@H](C)CCCC(C)C", "activity, negative = inhibition": "4.36% [at 25.6 µM] (inactive)"}
    ]}
  ]
}
